Data reported in PubChem BioAssay (NCATS).
Unmarked numbers belong to inactive results. The source made the active and inactive calls. Calls come from the whole dose curve; as a rule, active = well fitted inhibition curve with a large enough effect; inconclusive = small, poorly fitted or top-dose-only effect; inactive = no such curve, though single readings can be large or run the other way.

Each molecule was assayed against Single-stranded DNA cytosine deaminase (Homo sapiens) (UniProt Q9GZX7) (assay: Validation qHTS assay for inhibitors of Activation Induced Cytidine Deaminase (AID): AID signal (AID 1347429)). Details: Recombinant AID, FRET ssDNA deamination with UDG, fluorescence; series mostly up to 115 µM; activity change, negative = inhibition: at the top concentration.
Sequence of Single-stranded DNA cytosine deaminase (Homo sapiens) (Q9GZX7 whole entry, looked up): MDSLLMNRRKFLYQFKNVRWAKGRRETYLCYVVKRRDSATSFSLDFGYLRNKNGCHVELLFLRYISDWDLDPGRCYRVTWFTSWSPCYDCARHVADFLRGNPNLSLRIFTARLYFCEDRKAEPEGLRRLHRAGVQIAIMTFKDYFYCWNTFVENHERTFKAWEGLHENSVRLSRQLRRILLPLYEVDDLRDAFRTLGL
Text: Assay Provider (PI) Patricia Gearhart Ph.D. National Institute on Aging National Institute of Health (NIH), Bethesda, MD Assay Provider (PI) Rahul Kohli Ph.D. Perelman School of Medicine University of Pennsylvania, Philadelphia, PA Activation-Induced Deaminase (AID) is a cytosine deaminase which converts cytosine into uracil within stretches of ssDNA. The presence of uracil in DNA initiates a cascade of mutagenic DNA repair to introduce point mutations and DNA double strand breaks. Specific targeting of AID to the immunoglobulin heavy chain loci (Igh) promotes mutagenesis in the antibody variable region for somatic hypermutation (SHM) or switch regions leading to class switch recombination (CSR). However, AID also plays a role in accumulating unnecessary mutations across the genome. Mis-targeting of AID results in the initiation of tumor development and leads to greater drug resistance among cancer cells when continually expressed. To identify an AID inhibitor, a small molecule library will be screened in collaboration with NCATS core facility at NIH. To confirm biological function, inhibitors will be examined in an in vitro murine B-cell activation assay and subsequent secondary validation screens. Top molecules will be further screened to identify inhibitory efficacy against a wild type primary splenocytes assay. Using these approaches, we hope to identify a small molecule with great efficacy and low toxicity for use as a molecular probe to further characterize AID's intricacies, or even as a therapeutic. A FRET based analysis of cytosine deamination, was developed to identify potential inhibitors of AID catalytic activity. This screen has two signal output, Read 1 evaluates the AID inhibition response. The second readout (Read 2) evaluates UDG response and is uses as a counterscreen to exclude false positive inhibitors. Inhibition in AID and inactivity in the UDG signal is the desired outcome for this assay.
PROTOCOL TABLE SEQUENCE No. (e.g., 1, 2, 3, etc.); […] (e.g., Cells, Incubation, Reagent, etc.); VALUE; DESCRIPTION 1a; Reagent; 3 uL; [4/3x] […] 250 nM DJC20 / 250 nM DJC23 [Substrate] 5; Time; 4 hr; incubation at room temperature 6; Reagent; 4 uL; [2x] 250 mM NaOH 7; Time; 15 sec; centrifuge at 1000 rpm 8; Time; 30 min; incubation at room temperature 9a; Detection; fluorescence (Read 1: AID); EnVision (PerkinElmer) plate reader, 540 excitation and 590 emission filters 9b; Detection; fluorescence (Read 2: UDG); EnVision (PerkinElmer) plate reader, 560 excitation and 665 emission filters NOTES (numbers refer to sequence above) 1a; Reagents were dispensed in a medium-binding black solid-bottom Greiner plates (789176F) using a BioRptr liquid dispenser. Dispense 3 uL of [4/3x] 1 uM AID (provided by Kohli lab) and [4/3x] 2 U/mL UDG (NEB M0280L) into columns 1, 2, 5 to 48. 1b; Dispense 3 uL of [4/3x] 2 U/mL UDG into column 3. 1c; Dispense 3 uL of [4/3x] 1 uM AID into column 4. 2a; Compound ([…] [uM] (0.64; 3.2; 16; 80; 400; 2,000; 10,000; 20,000) double pin-transferred (Dip Factor = 2) using the Kalypsys (Wako USA) pintool equipped with a 1536 pinhead for a final concentration range of 7.32 nM - 114 uM. 2b; 10 mM Aurintricarboxylic Acid (Sigma A1895) (ATA, 8-point, n = 2, 1:2.5 dilution in column 2) double pin-transferred (Dip Factor = 2) using the Kalypsys (Wako USA) pintool equipped with a 1536 pinhead for a [final] range of 186 nM - 114 uM. 3; Room temperature incubation. 4; Dispense 1 uL of substrate mixture from the Kohli lab [4x] […] DJC20 and [4x] 250 nM DJC23 into columns 1 to 48 . 5; Room temperature incubation. 6; Dispense 4 uL of substrate mixture [2x] 250 mM NaOH into columns 1 to 48. 7; Centrifugation step to remove bubbles. 8; Room temperature incubation 9a; Fluorescence signal (column label AID) was read using the EnVision plate reader. Excitation filter = 540(8) nm, barcode = 311; Emission filter = 590(20) nm, barcode = 217; Mirror = D555, barcode = 405. […]
% is set by controls: 0 for no effect and ±100 for the full control effect.

Structure (SMILES)	activity change, negative = inhibition [%]	Potency
O=C(Nc1ccccc1)c1cc([N+](=O)[O-])ccc1Cl	-4.5	–
O=C(O)CNC(=O)C(CS)Cc1ccccc1 (stereo not given)	25.7	–
CN1CCC[C@H]1c1cccnc1	31.8	–
Cc1ccc(O)c(N=Nc2ccccc2)n1	1.84	–
O=C(O)CC1CCCc2ccccc2C1O (stereo not given)	25.4	–
Nc1nc(SCc2ccc([N+](=O)[O-])cc2)c2ncn([C@@H]3O[C@H](CO)[C@@H](O)[C@H]3O)c2n1	10.5	–
Oc1ccccc1O	23.2	–
O=C(O)CCCC[C@@H]1CCSS1	21.8	–
O=c1[nH]c2cc(Cl)c(Cl)cc2[nH]c1=O	85.9	–
CN(C)CCC(c1ccc(Cl)cc1)c1ccccn1 (stereo not given)	12.9	–
C=CC(=O)c1ccc(CCCCCC)cc1	3.8	–
O=P(O)(O)C(Cl)(Cl)P(=O)(O)O	7.71	–
O=C1/C(=C/c2ccsc2)CC/C1=C\c1cccs1	19.1	–
CN1CC(=O)N/C1=N/C(=O)Nc1cccc(Cl)c1	7.86	–
CN1C2CC(OC(=O)[C@H](CO)c3ccccc3)CC1C1OC12 (stereo not given in full)	20	–
C[C@@H](NC(=O)/C(C#N)=C/c1ccc(O)c(O)c1)c1ccccc1	9.54	–
Clc1ccc(N2CCN(Cc3cc4ccccn4n3)CC2)cc1	7.63	–
Cc1cc2c(cc1Cl)N(C(=O)Nc1ccc(Oc3cccnc3C)nc1)CC2	13.5	–
NO	-21.7	–
Oc1cc(O)cc(/C=C/c2ccc(O)c(O)c2)c1	18.1	–

Structure (SMILES)	activity change, negative = inhibition [%]	Potency
CN1CCc2cccc3c2C1Cc1ccc(O)c(O)c1-3 (stereo not given)	51.4	–
OC[C@H]1O[C@@H](n2cnc3c(NC4CCCC4)ncnc32)[C@H](O)[C@@H]1O	18.7	–
Nc1ncnc2c1ncn2[C@@H]1O[C@H](COP(=O)(O)OP(=O)(O)OP(=O)(O)OP(=O)(O)OC[C@@H]2O[C@H](n3cnc4c(N)ncnc43)[C@@H](O)[C@H]2O)[C@@H](O)[C@H]1O	10.4	–
CC(=O)SCC[N+](C)(C)C	15.5	–
CCCCCCCCCCCCCCCCCC(=O)OC(CC(=O)O)C[N+](C)(C)C (stereo not given)	-1.84	–
COc1cc(OC)c(/C=C2/C(=O)Nc3ccccc32)c(OC)c1	11.5	–
NCCSSCCN	15.3	–
O=c1[nH]c2cc(C(F)(F)F)ccc2n1-c1cc(C(F)(F)F)ccc1O	11.6	–
Brc1c(Br)c(Br)c2n[nH]nc2c1Br	-6.27	–
CCOC(=O)N1CCN(/[N+]([O-])=N/Oc2ccc([N+](=O)[O-])cc2[N+](=O)[O-])CC1	20.2	–
O=C(O)[C@@H]1C[C@@H](C(=O)O)N1	22.4	–
O=C(c1ccc(Cl)cc1)N1CCN(c2ccc([N+](=O)[O-])c3ncccc23)CC1	83.3	–
COc1ccc(/C=C/C(=O)Nc2ccccc2C(=O)O)cc1OC	-1.45	–
CC1OC1P(=O)(O)O (stereo not given)	0.788	–
O=C1NC(=O)/C(=C/c2ccc3nccnc3c2)S1	24.1	–
OC[C@H]1O[C@@H](n2cnc3c(Nc4ccccc4)ncnc32)[C@H](O)[C@@H]1O	6.47	–
COc1ccccc1N1CCN(CCN(C(=O)c2ccc(I)cc2)c2ccccn2)CC1	2.67	–
CN(C)C(N)=NCCC[C@H](N)C(=O)O	17.8	–
CCC1C(=O)OCC1Cc1cncn1C (stereo not given)	–	inactive
CO/S(=N\S(=O)(=O)c1ccc(Cl)cc1)c1ccc([N+](=O)[O-])cc1 (stereo not given)	4.74	–
